Data taken from article doi:10.1101/2024.03.05.583629.

Target: pT7_6His-AlfaTag-ZIF268 (human, UniProt P18146 335-423)
Test: PADIT-seq
Settings: dsDNA, one strand shown

Sequence	binding signal [log2FC]
CTCGAGGATATCAAGATCTGGCCTCGGCGCGTGGGGCGGAACCTCTAGCTAGCCGACTCACTATAGGGATAATCGCCCTGAGCAAAGACC	0.735 ± 0.107
CTCGAGGATATCAAGATCTGGCCTCGGCCGCCCACCAGGAACCTCTAGCTAGCCGACTCACTATAGGGATAATCGCCCTGAGCAAAGACC	0.0728 ± 0.0981
CTCGAGGATATCAAGATCTGGCCTCGGCCGCCCAAGGGGAACCTCTAGCTAGCCGACTCACTATAGGGATAATCGCCCTGAGCAAAGACC	0.0235 ± 0.109
CTCGAGGATATCAAGATCTGGCCTCGGCGCGTGGCAAGGAACCTCTAGCTAGCCGACTCACTATAGGGATAATCGCCCTGAGCAAAGACC	0.0121 ± 0.1
CTCGAGGATATCAAGATCTGGCCTCGGCGCGTGGTTTGGAACCTCTAGCTAGCCGACTCACTATAGGGATAATCGCCCTGAGCAAAGACC	0.236 ± 0.101
CTCGAGGATATCAAGATCTGGCCTCGGCCAGTGGGCGGGAACCTCTAGCTAGCCGACTCACTATAGGGATAATCGCCCTGAGCAAAGACC	1.87 ± 0.0948
CTCGAGGATATCAAGATCTGGCCTCGGCGTTCCACGCGGAACCTCTAGCTAGCCGACTCACTATAGGGATAATCGCCCTGAGCAAAGACC	0.016 ± 0.0847
CTCGAGGATATCAAGATCTGGCCTCGGCGCGTGGCTAGGAACCTCTAGCTAGCCGACTCACTATAGGGATAATCGCCCTGAGCAAAGACC	0.021 ± 0.107
CTCGAGGATATCAAGATCTGGCCTCGGCGACTGGGCGGGAACCTCTAGCTAGCCGACTCACTATAGGGATAATCGCCCTGAGCAAAGACC	0.0505 ± 0.0931
CTCGAGGATATCAAGATCTGGCCTCGGCCCGTGGGCGGGAACCTCTAGCTAGCCGACTCACTATAGGGATAATCGCCCTGAGCAAAGACC	3.06 ± 0.0841
CTCGAGGATATCAAGATCTGGCCTCGGCCGCCCACGTGGAACCTCTAGCTAGCCGACTCACTATAGGGATAATCGCCCTGAGCAAAGACC	1.68 ± 0.0823
CTCGAGGATATCAAGATCTGGCCTCGGCAGGTGGGCGGGAACCTCTAGCTAGCCGACTCACTATAGGGATAATCGCCCTGAGCAAAGACC	2.15 ± 0.0839
CTCGAGGATATCAAGATCTGGCCTCGGCGCGTGGGTGGGAACCTCTAGCTAGCCGACTCACTATAGGGATAATCGCCCTGAGCAAAGACC	4.08 ± 0.0892
CTCGAGGATATCAAGATCTGGCCTCGGCTTGCCACGCGGAACCTCTAGCTAGCCGACTCACTATAGGGATAATCGCCCTGAGCAAAGACC	0.107 ± 0.166
CTCGAGGATATCAAGATCTGGCCTCGGCGCGTGGTGAGGAACCTCTAGCTAGCCGACTCACTATAGGGATAATCGCCCTGAGCAAAGACC	0.258 ± 0.102
CTCGAGGATATCAAGATCTGGCCTCGGCGCGCCCGCGGGAACCTCTAGCTAGCCGACTCACTATAGGGATAATCGCCCTGAGCAAAGACC	0.783 ± 0.131
CTCGAGGATATCAAGATCTGGCCTCGGCGTGTGGGCGGGAACCTCTAGCTAGCCGACTCACTATAGGGATAATCGCCCTGAGCAAAGACC	3.29 ± 0.0753
CTCGAGGATATCAAGATCTGGCCTCGGCAAGTGGGCGGGAACCTCTAGCTAGCCGACTCACTATAGGGATAATCGCCCTGAGCAAAGACC	2.06 ± 0.0801
CTCGAGGATATCAAGATCTGGCCTCGGCCGCCCACCTGGAACCTCTAGCTAGCCGACTCACTATAGGGATAATCGCCCTGAGCAAAGACC	0.259 ± 0.108
CTCGAGGATATCAAGATCTGGCCTCGGCGCGTAGGCGGGAACCTCTAGCTAGCCGACTCACTATAGGGATAATCGCCCTGAGCAAAGACC	3.65 ± 0.0875
CTCGAGGATATCAAGATCTGGCCTCGGCCGCCCACAGGGAACCTCTAGCTAGCCGACTCACTATAGGGATAATCGCCCTGAGCAAAGACC	0.494 ± 0.158
CTCGAGGATATCAAGATCTGGCCTCGGCGCGAGCGCGGGAACCTCTAGCTAGCCGACTCACTATAGGGATAATCGCCCTGAGCAAAGACC	0.0892 ± 0.102
CTCGAGGATATCAAGATCTGGCCTCGGCGCGGAGGCGGGAACCTCTAGCTAGCCGACTCACTATAGGGATAATCGCCCTGAGCAAAGACC	1.88 ± 0.11
CTCGAGGATATCAAGATCTGGCCTCGGCTGGTGGGCGGGAACCTCTAGCTAGCCGACTCACTATAGGGATAATCGCCCTGAGCAAAGACC	1.81 ± 0.0735
CTCGAGGATATCAAGATCTGGCCTCGGCCGCATGCGCGGAACCTCTAGCTAGCCGACTCACTATAGGGATAATCGCCCTGAGCAAAGACC	0.0876 ± 0.0884
CTCGAGGATATCAAGATCTGGCCTCGGCCGCCAACGCGGAACCTCTAGCTAGCCGACTCACTATAGGGATAATCGCCCTGAGCAAAGACC	0.204 ± 0.0826
